The results in this text go back to PubChem BioAssay (Tox21).

A number with no mark means an inactive call. Activity calls are given as the source filed them. Calls come from the whole dose curve; as a rule, active = well fitted curve in the direction sought with a large enough effect in the repeat runs; inconclusive = weak or mixed curves; inactive = flat fitted curve, though single readings scatter.
% is set by controls: 0 for no effect and ±100 for the full control effect.

This test in a line: qHTS assay to test for compound auto fluorescence at 460 nm (blue) in HepG2 cells (AID 720687). To be noted: autofluorescence 405/460 nm, 1 h; series mostly up to 91.3 µM; fluorescence, % of fluorescent control: at the top concentration. An excerpt:
U.S. Tox21 Program National Center for Advancing Translational Sciences [NCATS] NIH Chemical Genomics Center [NCGC] U.S. Environmental Protection Agency [EPA] National Institutes of Environmental Health Sciences [NIEHS] National Toxicology Program [NTP] U.S. Food and Drug Administration [FDA] Tox21 Assay Overview: Compound auto fluorescence often interferes with screening of the compound library against various biological targets and signaling pathways. Some of these compounds may have fluorophoric properties. Such properties may interfere with the assay outputs resulting in false positives and/or negatives. To decrease such complications and ensure the compound activities are relevant in terms of biological response, the Tox21 10K compound library was screened for auto fluorescence. From the fluorophores used as reporter signals in our screening assays, the auto fluorescence equivalencies of compounds against three fluorophores have been evaluated: Triamterene, Fluorescein and Rose Bengal sodium for blue, green and red fluorescence, respectively. The fluorescence intensities were measured using Excitation/Emission wavelengths at 405/460nm, 485/535nm and 540/590nm for blue, green and red labels, respectively. This assay includes the blue fluorescence data.
Tox21 Assay Protocol Summary: 2,000 HepG2 cells in 5 uL of culture medium (MEM containing 10% FBS) per well were dispensed into black wall/clear bottom 1536-well plates using a Multidrop Combi Dispenser (ThermoFisher Scientific, Waltham, MA). The assay plates were incubated overnight at 37 C to allow cell attachment to the well bottom, followed by the transfer of 23 nL compound or DMSO vehicle by a pintool work station (Kalypsys , San Diego, CA). After the assay plates were incubated for 1 hr at 37 C and 5% CO2, fluorescence intensities in the assay plates were measured by an Envision (PerkinElmer, Shelton, CT) plate reader using three labels for measuring blue, green and red fluorescence at […] 460, 535 and 590 nm respectively.
Consider `CCCN(CCC)C(=O)C(CCC(=O)O)NC(=O)c1ccccc1` (stereo not given), for which the “fluorescence, % of fluorescent control” value is -0.133% [at 46 µM].

In the case of `CCCCCCCCOC(=O)CCCCCCCCC(=O)OCCCCCCCC`, the “fluorescence, % of fluorescent control” value is 0.0095%.

As for `CCCCCCC`, the “fluorescence, % of fluorescent control” value is -0.149% [at 95.7 µM].

Take `CN1CCC[C@@H]1Cc1c[nH]c2ccc(CCS(=O)(=O)c3ccccc3)cc12`: the “fluorescence, % of fluorescent control” value is 0.0851% [at 46 µM].

Turning to `FC(F)(F)C(F)(F)C(F)(F)C(F)(F)C(F)(F)C(F)(F)C(F)(F)C(F)(F)Br`, the “fluorescence, % of fluorescent control” value is 0.0678% [at 46 µM].

For `CC(C)C(=O)OC/C=C/c1ccccc1`, the “fluorescence, % of fluorescent control” value is -0.144%.

On to `CCN(O)CC`, for which the “fluorescence, % of fluorescent control” value was -0.0147%.

Consider `C[C@]12C(=O)OC(=O)[C@H]1[C@H]1C=C[C@@H]2C1`, for which the “fluorescence, % of fluorescent control” value was -0.128%.

As to `O=C(C(Cl)Cl)N1CCOC12CCCCC2`, the “fluorescence, % of fluorescent control” value is 0.0848%.

As for `Cc1cc(S(=O)(=O)O)c(N)cc1Cl`, the “fluorescence, % of fluorescent control” value is -0.0147%.

In the case of `Cc1ccccc1C(=O)Nc1ccc(C(=O)N2CCCC(O)c3cc(Cl)ccc32)c(C)c1` (stereo not given), the “fluorescence, % of fluorescent control” value is 0.248% [at 46 µM].

As for `CC(C)NC[C@@H](O)COc1cccc2ccccc12`, the “fluorescence, % of fluorescent control” value is -0.0092% [at 46 µM].

Take `O=c1[nH]c(=O)n([C@H]2C[C@H](O)[C@@H](CO)O2)cc1C(F)(F)F`: the “fluorescence, % of fluorescent control” value is 0.0335% [at 46 µM].

`CC(C)(CO)[C@@H](O)C(=O)NCCC(=O)O`: the molecule was called inactive.

For `NCCCN1CCN(CCCN)CC1`, the “fluorescence, % of fluorescent control” value is 0.254%.

As for `CCCCCCCOC(=O)CCC`, the “fluorescence, % of fluorescent control” value is 0.0634%.

Take `Nc1ccc(Oc2ccc(N)c(N)c2)cc1`: the “fluorescence, % of fluorescent control” value was -0.174%.

Turning to `CCCOCCC`, the “fluorescence, % of fluorescent control” value was -0.132%.

Take `C1CSCCS1`: the “fluorescence, % of fluorescent control” value was -0.115%.

Take `CCN(CC)CCNC(=O)COc1ccc(Cl)cc1`: the “fluorescence, % of fluorescent control” value was 0.0194% [at 46 µM].

For the molecule `OCCN(CCO)CCN(CCO)CCO`, the “fluorescence, % of fluorescent control” value was 0.117%.

For `COc1ccc(S(=O)(=O)Nc2nnc(CC(C)C)s2)cc1`, the molecule was classed as inactive.

In the case of `Cc1ccc(C=O)s1`, the “fluorescence, % of fluorescent control” value was 0.0117%.

In the case of `COc1nc(C)nc(NC(=O)NS(=O)(=O)c2ccccc2OCCCl)n1`, the “fluorescence, % of fluorescent control” value was 0.0031%.

Consider `Cc1ccc([N+](=O)[O-])cc1Cl`, for which the “fluorescence, % of fluorescent control” value was -0.105% [at 95.7 µM].

Consider `O=C(O)c1ccccc1Nc1cc(Cl)ccc1C(=O)O`, for which the “fluorescence, % of fluorescent control” value was -0.0209% [at 46 µM].

On to `O=C(O)C(=O)Cc1c[nH]c2ccccc12`, for which the “fluorescence, % of fluorescent control” value is 0.0775%.

As for `Cc1c(C(=O)NCCO)[n+](=O)c2ccccc2n1[O-]`, the “fluorescence, % of fluorescent control” value was 0.335% [at 46 µM].

For the molecule `CCCC1CCC(=O)O1` (stereo not given), the “fluorescence, % of fluorescent control” value was -0.15%.

Take `CCc1cc(Cl)c(OC)c(C(=O)NC[C@@H]2CCCN2CC)c1O`: the molecule was classed as inactive.

For `C[C@@H]1CN(c2c(F)c(N)c3c(=O)c(C(=O)O)cn(C4CC4)c3c2F)C[C@H](C)N1`, the “fluorescence, % of fluorescent control” value is 0.0628% [at 46 µM].

For the molecule `CN1CCN(C2=Nc3cc(F)ccc3Cc3ccccc32)CC1`, the “fluorescence, % of fluorescent control” value is 0.0755% [at 46 µM].

As for `CCN(CC)C(=O)N(CC)CC`, the “fluorescence, % of fluorescent control” value is 0.0861%.

As to `COC(=O)N[C@H](C(=O)N[C@@H](Cc1ccccc1)[C@@H](O)CN(Cc1ccc(-c2ccccn2)cc1)NC(=O)[C@@H](NC(=O)OC)C(C)(C)C)C(C)(C)C`, the “fluorescence, % of fluorescent control” value was 0.0278% [at 46 µM].

For the molecule `CC(C)OC(C)C`, the “fluorescence, % of fluorescent control” value was -0.0398% [at 95.7 µM].

`C1CCOC1`: the “fluorescence, % of fluorescent control” value was 0.0572% [at 95.7 µM].

With `Cc1cc(NS(=O)(=O)c2ccc(N)cc2)nc(C)n1`, the “fluorescence, % of fluorescent control” value is -0.0424% [at 46 µM].

As to `CC1CN(c2ccccc2)NC1=O` (stereo not given), the “fluorescence, % of fluorescent control” value was 0.0158%.

`O=C(Cl)c1cccc([N+](=O)[O-])c1`: the “fluorescence, % of fluorescent control” value was 0.0051%.

On to `CCC1(C)NC(=O)NC1=O` (stereo not given), for which the “fluorescence, % of fluorescent control” value was -0.024%.
